Conditions in all cases: concentration: 1 μM, replicates: in singlicate; n = 1
Assay [1] deals with BMPR1A.
In assay [2] the test system is BMPR1B.
Assay [3] deals with BMPR2.
Assay [4] relates to BMX.
Assay [5] has as its system BRAF.
For assay [6], the system named is T1, BRK.
T1 construct: gene PTK6

Assay [7] deals with BRSK1.
For assay [8], the system named is BRSK2.
Assay [9] deals with BTK.
Assay [10] concerns BUB1.

The results in this text go back to article PMC5540273 (PLoS ONE, 2017).
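Note: KINOMEscan kinase panel screen.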

For the compound `COc1cc2nccc(Nc3ccc(NC(=O)c4ccc(C)cc4)c(O)c3)c2cc1OC.Cl` [GW440132], the “%Inh” value in [1] stood at 1%; in [2], 0%; in assay [3] it was 0%; in [4] it was 22%; in assay [5], 0%; in assay [6], 36%. Also, the “%Inh” value was found to be 0% in [7], 3% in [8], 32% in [9] and 31% in [10].

In the case of `Cc1ccccc1-n1cnc2c(N)ncnc21` [SKF-97510], the “%Inh” value in assay [1] is on record as 0%; in assay [2], 0%; in assay [3] it was 0%; in assay [4] it was 12%; in assay [5] it was 0%; in [6], 5%. The “%Inh” value in [7], in [8], in assay [9] and in [10] was 0% each time.

As to `Cc1csc(-c2nc(Nc3ccncc3)c3ccccc3n2)n1` [GW869640], the “%Inh” value in assay [1] is given as 6%; in [2], 42%; in [3], 36%; in [4], 14%; in [5], 10%; in assay [6], 8%. Further, the “%Inh” value in [7] is recorded as 0%; in assay [8] it was 15%; in assay [9], 0%; in assay [10] it was 72%.

`COc1ccc(Nc2nccc(-c3cccc(NC(=O)c4cc5cc(F)ccc5[nH]4)c3)n2)cc1` [GSK1229782]: the “%Inh” value in assay [1] was 10%; in assay [2], 0%; in [3], 15%; in assay [4], 16%; in [5], 0%; in assay [6], 22%. Besides, the “%Inh” value turned out to be 4% in assay [7], 12% in assay [8], 31% in [9] and 64% in [10].

For the compound `Cn1ccc2ncnc(Oc3cccc(C(=O)Nc4ccccc4)c3)c21`, the “%Inh” value in assay [1] was found to be 5%; in [2], 13%; in assay [3], 14%; in assay [4] it was 0%; in assay [5], 0%; in assay [6], 15%. For the same compound, the “%Inh” value in [7] worked out at 0%; in assay [8], 0%; in assay [9], 0%; in assay [10] it was 8%.

For the compound `O=C1NC(=O)C(N2CCc3ccccc32)=C1c1ccccc1Cl` [SB-373598], the “%Inh” value stood at 0% in assay [1]; 8% in [2]; 100% in assay [3]; 29% in [4]; 1% in assay [5]; 24% in assay [6]. Further, the “%Inh” value in [7] is 12%; in assay [8], 9%; in assay [9], 0%; in assay [10], 16%.

`O=C(Nc1n[nH]c2nc(-c3nccs3)c(Br)cc12)C1CCCC1` [SB-742609]: the “%Inh” value was 0% in [1]; 0% in assay [2]; 13% in assay [3]; 0% in assay [4]; 12% in [5]; 26% in [6]. Besides, the “%Inh” value was 93% in assay [7], 85% in assay [8], 0% in assay [9] and 37% in [10].

Regarding `CS(=O)(=O)c1ccc(-c2c(-c3ncn[nH]3)sc(N3CCOCC3)c2C#N)cc1`, the “%Inh” value in [1] is on record as 17%; in [2], 4%; in [3], 12%; in assay [4], 0%; in [5], 12%; in [6], 0%. In addition, the “%Inh” value in [7] stood at 100%; in [8] it was 32%; in assay [9] it was 0%; in [10], 29%.
